Reference: article PMC5540273 (PLoS ONE, 2017)
Like-named read-outs stand apart in the source and are kept apart here.

What was measured:
Settings in all cases: n = 1
GRK7 = system: GRK7
GSK3A = system: GSK3A
GSK3B = system: GSK3B
HASPIN = system: T1, HASPIN
T1 construct: gene GSG2

HCK = system: HCK
HIPK1 = system: HIPK1
HIPK2 = system: HIPK2
HIPK3 = system: HIPK3
HIPK4 = system: HIPK4
HPK1 = system: HPK1
[1] = concentration: 1 μM, replicates: in singlicate
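Further: KINOMEscan kinase panel screen.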

| SMILES | %Inh (GRK7; [1]) | %Inh (GSK3A; [1]) | %Inh (GSK3B; [1]) | %Inh (HASPIN; [1]) | %Inh (HCK; [1]) | %Inh (HIPK1; [1]) | %Inh (HIPK2; [1]) | %Inh (HIPK3; [1]) | %Inh (HIPK4; [1]) | %Inh (HPK1; [1]) | %Inh (GSK3B; 1 µM) | %Inh (GRK7; 1 µM) | %Inh (GSK3A; 1 µM) | %Inh (HASPIN; 1 µM) | %Inh (HCK; 1 µM) | %Inh (HIPK1; 1 µM) | %Inh (HIPK2; 1 µM) | %Inh (HIPK3; 1 µM) | %Inh (HIPK4; 1 µM) | %Inh (HPK1; 1 µM) |
| --- | --- | --- | --- | --- | --- | --- | --- | --- | --- | --- | --- | --- | --- | --- | --- | --- | --- | --- | --- | --- |
| CCn1c(-c2ccccn2)nc2cnccc21 [SB-736398] | 0% | 22% | 0% | 47% | 0% | 0% | 13% | 0% | 0% | 38% |  |  |  |  |  |  |  |  |  |  |
| O=C(Nc1n[nH]c2nc(-c3nccs3)c(Br)cc12)C1CC1 [SB-742251] | 0% | 89% |  | 11% | 0% | 0% | 0% | 0% | 0% | 48% | 39% |  |  |  |  |  |  |  |  |  |
| Cc1ccc(NC(=O)Nc2cccc(C(F)(F)F)c2)cc1 [GSK955403] |  |  |  |  |  |  |  |  |  |  | 0% | 10% | 0% | 12% | 0% | 8% | 0% | 0% | 0% | 0% |
| Cc1cc(-c2ccc3c(c2)CC[C@@H](N[C@@H](C)c2ccccc2)C3)cnc1N.Cl [GW412617] | 0% | 0% | 6% | 0% | 0% | 0% | 6% | 12% | 6% | 55% |  |  |  |  |  |  |  |  |  |  |
| CC(C)(C)c1ccc(C(=O)Nc2cn3cc(-c4cccnc4)ccc3n2)cc1 | 24% | 16% | 5% | 0% | 44% | 52% | 27% | 25% | 15% | 11% |  |  |  |  |  |  |  |  |  |  |
| COc1cc(Nc2nccc(N3CCC(NC(=O)Nc4cc(C)ccc4C)C3)n2)cc(OC)c1OC (centres unmarked) [GSK1379762] | 0% | 0% | 11% | 0% | 0% | 0% | 0% | 13% | 0% | 66% |  |  |  |  |  |  |  |  |  |  |
| Cl.c1ccc(-c2n[nH]cc2-c2ccnc(-c3ccc(CN4CCOCC4)cc3)c2)nc1 [GW776245] | 0% | 0% | 0% | 0% | 13% | 54% | 0% | 0% | 17% | 64% |  |  |  |  |  |  |  |  |  |  |
| NC(=O)c1nnc2ccccc2c1N | 0% | 5% | 24% | 73% | 0% | 45% | 50% | 37% | 4% | 0% |  |  |  |  |  |  |  |  |  |  |
| O=C(Nc1ccc2c(c1)OCO2)NC1CCN(c2ccnc(Nc3ccc(F)cc3)n2)C1 (centres unmarked) [GSK1379724] | 0% | 1% | 16% | 0% | 0% | 0% | 0% | 1% | 0% | 45% |  |  |  |  |  |  |  |  |  |  |
| CC(=O)Nc1nc2cnc(Nc3cc(NC(=O)c4cccc(CCC#N)c4)ccc3C)nc2s1 | 6% | 0% | 0% | 21% | 21% | 15% | 20% | 6% | 5% | 0% |  |  |  |  |  |  |  |  |  |  |
| C[C@@H]1CCCCN1c1cc(-c2ccc3c(N)n[nH]c3c2)nc(N)n1 [GSK2258759] | 0% | 3% | 3% | 14% | 0% | 0% | 0% | 14% | 0% | 28% |  |  |  |  |  |  |  |  |  |  |
| Cc1c(Cn2ccn3c(=O)cc(N4CCOCC4)nc23)cccc1C(F)(F)F [GSK2289044] | 0% | 1% | 8% | 0% | 0% | 0% | 0% | 24% | 0% | 15% |  |  |  |  |  |  |  |  |  |  |
| Nc1nc(-c2nccs2)c(-c2ccnc3ccccc23)s1 [GW693542] | 0% | 5% | 14% | 0% | 0% | 3% | 0% | 21% | 0% | 30% |  |  |  |  |  |  |  |  |  |  |
| Cc1cccc(-c2cc(Nc3ccncc3)c3ccccc3n2)n1 [GSK223675] | 0% | 17% | 12% | 0% | 0% | 0% | 0% | 5% | 0% | 12% |  |  |  |  |  |  |  |  |  |  |
| O=C(Nc1ccccc1)Nc1cccc(Oc2ccc3nccn3n2)c1 | 0% | 50% | 0% | 4% | 24% | 0% | 27% | 0% | 9% | 33% |  |  |  |  |  |  |  |  |  |  |
| Cc1c(O)cccc1Nc1ccnc2ccc(C(F)(F)F)cc12.Cl [GW466413] | 0% | 9% | 0% | 34% | 43% | 0% | 0% | 0% | 0% | 3% |  |  |  |  |  |  |  |  |  |  |
| Cc1cccc(-c2nc(Nc3ccc4[nH]ncc4c3)c3ccccc3n2)n1 [GW857175] | 4% | 14% | 21% | 68% | 0% | 0% | 20% | 35% | 3% | 54% |  |  |  |  |  |  |  |  |  |  |
| Cc1ccc(-c2cc(-c3c[nH]nc3-c3ccccn3)ccn2)cc1 [GW684088] | 0% | 22% | 2% | 35% | 0% | 7% | 0% | 1% | 0% | 24% |  |  |  |  |  |  |  |  |  |  |
| COc1ccc(C2=C(Nc3cccc(C(=O)O)c3)C(=O)NC2=O)cc1 [SB-390765] | 12% | 7% |  | 28% | 8% | 8% | 16% | 21% | 21% | 0% | 31% |  |  |  |  |  |  |  |  |  |
| Cl.NC(=O)c1cccc(Nc2nccc(Nc3ccc(Oc4cccc(Cl)c4)c(Cl)c3)n2)c1 [GW659008] | 0% | 0% | 0% | 0% | 72% | 0% | 0% | 0% | 0% | 37% |  |  |  |  |  |  |  |  |  |  |
